This is part of a sample that, as a whole, favours compounds with a hit. Of some 83,000 tested, about 20% had one in any assay.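 Single-dose data. Exposure time 48 hours. Values below 10 considered active.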 Activity calls are given as the source filed them.

The first assay relates to DU-145 prostate. Briefly: NCI-60 one-dose screen, 48 h (100 = growth as untreated, 0 = no growth, -100 = all killed). The settings on record: 10 µM unless noted.
As for `COC(=O)c1ccc(NC(=O)c2ccc(-c3cccc([N+](=O)[O-])c3)o2)cc1`, the growth is 110% (inactive).
Take `O=c1cc(/C(=C2/C=CC=N2)c2ccc[nH]2)c2cc(Cl)ccc2o1`: the growth was 47% (inactive).
With `COc1ccc2nc(NC(=O)CSc3nnc4n3S(=O)(=O)c3ccccc3N4c3ccccc3)sc2c1`, the growth is 99.3% (inactive).
Same read-out and setting: in the case of `Cc1cc(C)nc(SC2=C(Nc3ccc(C)c(Cl)c3)C(=O)N(Cc3ccccc3)C2=O)n1` it was 87.8% [30 µM] (inactive); in that of `CC(C)C1=C[C@@]23CC[C@@H]4[C@](C)(CCC[C@@]4(C)C(=O)N4CCCNCC4)[C@H]2C[C@@H]1[C@H]1C(=O)CCC(=O)[C@H]13`, 114% (inactive).
Same read-out and setting: then `O=C1C=C(OCC=C(Cl)Cl)C(=O)c2ccccc21`, with 77.4% (inactive); and `COc1cccc(/C=C2\SC(=Nc3ccc(NC(C)=O)cc3)NC2=O)c1OC`, with 85.1% (inactive).
Still for that read-out and setting: then `C=CCSSc1ncnc2c1ncn2C1OC(CO)C(O)C1O` (stereo not given), with 35.2% (inactive); and `Cc1ncc(C(=O)Nc2ccc(CN3CCN(C)CC3)c(C(F)(F)F)c2)cc1C#Cc1cnc2cccnn12`, with 5.5% (active).
As to `NNCCc1ccc(NC(=O)CCCc2ccc(/C=C/C(=O)NO)cc2)cc1`, the growth was 72.6% (inactive).
`COc1cc2c(cc1-c1c(C)noc1C)ncc1nc(C3CCOCC3)n([C@H](C)COC(F)F)c12`: the growth is 69.2% (inactive).
The same measure, in the same setting: in the case of `C=CC(=O)Nc1cccc(-c2nc(SC)nc(NCCc3ccc(OC)c(OC)c3)c2C#N)c1` it was 56.9% (inactive).

The test system of another assay is K-562 leukemia. The assay is described as above. The following applies: 10 µM unless noted.
As to `N#CCCN=Nc1c(O)[nH]c2ccc([N+](=O)[O-])cc12`, the growth was 105% (inactive).
On the same count and under the same terms, then `COc1cc(-c2ccc3c(c2)NC(=O)/C3=C\c2ccc[nH]2)ccc1O`, with 5.55% (active).
Same read-out and setting: then `C=C(C)[C@@H]1CC[C@]2(C(N)=O)CC[C@]3(C)[C@H](CC[C@@H]4[C@@]5(C)C/C(=C/c6ccco6)C(=O)C(C)(C)[C@@H]5CC[C@]43C)[C@@H]12`, with 80.1% (inactive); and `O=C1Nc2c(ccc(Cl)c2Cl)/C1=C\c1cc(C(F)(F)F)cc(C(F)(F)F)c1`, with 0.912% (active); and `COc1cc2c(cc1-c1c(C)noc1C)ncc1nc(C3CCOCC3)n([C@@H](C)COC(F)F)c12`, with 34.2% (inactive).
For `O=C1Nc2c(ccc(Cl)c2Cl)/C1=C\c1ccc(C(F)(F)F)cc1`, the growth was 32.8% (inactive).
The same measure, in the same setting: in the case of `C[n+]1ccccc1/C=C/c1ccc2cccc(O)c2n1` it was 102% (inactive).
On to `COc1ccc(/C=C/c2nc3ccccc3nc2/C=C/c2ccc(OC)cc2)cc1`, for which the growth was 101% (inactive).
In the case of `C=CC(=O)Nc1cccc(-c2nc(SC)nc(NCCN3CCOCC3)c2C#N)c1`, the growth was 87.7% (inactive).
With `COc1cc2nc(N3CCCC3)nc(NCc3ccccc3)c2cc1OC`, the growth is 1.41% (active).
Turning to `COc1cc(CNc2oc(-c3ccccc3)c(-c3ccccc3)c2C#N)cc(CN2CCN(C)CC2)c1O`, the growth is -9.86% (active).
The same measure, in the same setting: in the case of `O=C(/C=C/c1cc(CN2CCOCC2)c(O)c2ncccc12)c1cc(CN2CCOCC2)c(O)c2ncccc12` it was 10.4% (inactive).
On the same count and under the same terms, then `CSc1nc(NCCO)c(C#N)c(-c2cccc([N+](=O)[O-])c2)n1`, with 90.8% (inactive); and `CCN(CC)c1ccc(-c2cc(-c3cc(OC)c(OC)c(OC)c3)nc(N3CCOCC3)c2C#N)cc1`, with 1.69% (active).
Regarding `COc1ccc2[nH]cc(-c3noc(C(=O)c4cn(C)c5ccc(F)cc45)n3)c2c1`, the growth was 101% (inactive).
The same measure, in the same setting: then `CCCc1cc(=O)n2c(C(=O)Nc3cccc(C(=O)OCC)c3)c(C(=O)Nc3ccc(F)cc3)sc2n1`, with 79.7% [30 µM] (inactive); and `O=S(=O)(Nc1ccc(I)cc1F)c1ccc(-c2cnc(C3CC3)o2)cc1`, with 13.2% (inactive); and `COC(=O)c1cccc(NC(=O)c2ccc(-c3cccc(N)c3)o2)c1`, with 94.9% (inactive).
Regarding `O=C(/C=C/c1ccccc1)c1ccc(O)c(CN2CCN(c3cc4c(cc3F)c(=O)c(C(=O)O)cn4C3CC3)CC2)c1`, the growth is 16.7% (inactive).
In the case of `Cc1[nH]c(-c2cc(N)ccc2Cl)c2c1C(=O)CCCC2`, the growth was 23.2% (inactive).
Same read-out and setting: then `Nc1nc2ncc(CCNc3ccc(C(=O)O)cc3)nc2c(=O)[nH]1`, with 115% (inactive); and `O=C1c2cc3c(cc2-c2c1c1ccc(F)cc1c(=O)n2CCCNCCO)OCO3`, with -55.7% (active).
With `N#C/C(=C\c1ccc(-c2cc(C(F)(F)F)ccc2Cl)o1)c1nc(-c2ccco2)cs1`, the growth is 89.3% (inactive).
On the same count and under the same terms, in the case of `O=c1cc(CSc2nnc(-c3ccc(F)cc3)o2)c2ccc3ccccc3c2o1` it was 93.9% (inactive).
On the same count and under the same terms, in the case of `C=C(C)[C@@H]1CC[C@]2(C(=O)OC)CC[C@]3(C)[C@H](CC[C@@H]4[C@@]5(C)C/C(=C/c6cccc(I)c6)C(=O)C(C)(C)[C@@H]5CC[C@]43C)[C@@H]12` it was 96.9% (inactive); in that of `O=C1OCC2=C1C(c1ccncc1)c1cc3c(cc1N2CCO)OCO3` (stereo not given), 110% (inactive); in that of `COC(=O)c1ccc(NC(=O)c2ccc(-c3cccc([N+](=O)[O-])c3)o2)cc1`, 105% (inactive).
On the same count and under the same terms, in the case of `O=c1cc(/C(=C2/C=CC=N2)c2ccc[nH]2)c2cc(Cl)ccc2o1` it was 24.8% (inactive).
With `COc1ccc2nc(NC(=O)CSc3nnc4n3S(=O)(=O)c3ccccc3N4c3ccccc3)sc2c1`, the growth was 113% (inactive).
`Cc1cc(C)nc(SC2=C(Nc3ccc(C)c(Cl)c3)C(=O)N(Cc3ccccc3)C2=O)n1`: the growth was 32.5% [30 µM] (inactive).
Still for that read-out and setting: then `CC(C)C1=C[C@@]23CC[C@@H]4[C@](C)(CCC[C@@]4(C)C(=O)N4CCCNCC4)[C@H]2C[C@@H]1[C@H]1C(=O)CCC(=O)[C@H]13`, with 93.5% (inactive); and `O=C1C=C(OCC=C(Cl)Cl)C(=O)c2ccccc21`, with 80% (inactive).
The same measure, in the same setting: in the case of `COc1cccc(/C=C2\SC(=Nc3ccc(NC(C)=O)cc3)NC2=O)c1OC` it was 101% (inactive); in that of `C=CCSSc1ncnc2c1ncn2C1OC(CO)C(O)C1O` (stereo not given), 40% (inactive).
On to `Cc1ncc(C(=O)Nc2ccc(CN3CCN(C)CC3)c(C(F)(F)F)c2)cc1C#Cc1cnc2cccnn12`, for which the growth is 0.556% (active).
Still for that read-out and setting: in the case of `NNCCc1ccc(NC(=O)CCCc2ccc(/C=C/C(=O)NO)cc2)cc1` it was 7.74% (active).
With `COc1cc2c(cc1-c1c(C)noc1C)ncc1nc(C3CCOCC3)n([C@H](C)COC(F)F)c12`, the growth was 30.5% (inactive).
Still for that read-out and setting: then `C=CC(=O)Nc1cccc(-c2nc(SC)nc(NCCc3ccc(OC)c(OC)c3)c2C#N)c1`, with 31.2% (inactive).

The values above are taken from PubChem BioAssay (NCI).
